Laboratory results from the supplement of paper PMC6555819.

Assays:
Assay in all cases: PBM binding z-score (relative to random genomic background probes); higher = stronger binding; sequences stand for … in GC…GCGATTGACAGCGTAGAATGAAGG
[1] = tested on: FXR:RXRa (NR concentration 270 nM, RXRa partner concentration 90 nM)
Outline: (§1)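 Antibodies against each partner of ligand-free nuclear receptor dimers (one per run) detected binding on custom Agilent 4×180K protein-binding microarrays after 1 h incubation. The double-stranded probes had 34-nt variable regions carrying direct-repeat seeds, single-nucleotide variants, half-site ablations and random human genomic background sequences. Binding z-scores, from regression-normalized fluorescence, use the random background probes as reference.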

[2] = tested on: LXRa:RXRa (NR concentration 270 nM, RXRa partner concentration 90 nM)
Outline: as §1

[3] = tested on: LXRa homodimer (NR concentration 270 nM)
Outline: as §1

[4] = tested on: LXRb:RXRa (NR concentration 270 nM, RXRa partner concentration 90 nM)
Outline: as §1

[5] = tested on: LXRb homodimer (NR concentration 270 nM)
Outline: as §1

[6] = tested on: PPARa:RXRa (NR concentration 270 nM, RXRa partner concentration 90 nM)
Outline: as §1

[7] = tested on: PPARg:RXRa (NR concentration 180 nM, RXRa partner concentration 90 nM)
Outline: as §1

[8] = tested on: PPARg:RXRa 270nM:90nM, anti-RXR (NR concentration 270 nM, RXRa partner concentration 90 nM)
Outline: as §1

[9] = tested on: PPARg:RXRa 30nM:10nM, anti-RXR (NR concentration 30 nM, RXRa partner concentration 10 nM)
Outline: as §1

[10] = tested on: PPARg:RXRa 90nM:30nM, anti-RXR (NR concentration 90 nM, RXRa partner concentration 30 nM)
Outline: as §1

[11] = tested on: PPARg:RXRa DBDmut IVT, anti-RXR (DBD mutation: RXRa K156A/R161A, NR concentration 270 nM, RXRa partner concentration 90 nM)
Outline: as §1

[12] = tested on: PPARg:RXRa IVT, anti-PPARg (NR concentration 270 nM, RXRa partner concentration 90 nM)
Outline: as §1

[13] = tested on: PPARg DBDmut:RXRa IVT, anti-PPARg (DBD mutation: PPARg1 K132A/R137A, NR concentration 270 nM, RXRa partner concentration 90 nM)
Outline: as §1

[14] = tested on: PPARg DBDmut IVT, anti-PPARg (DBD mutation: PPARg1 K132A/R137A, NR concentration 270 nM)
Outline: as §1

[15] = tested on: PPARg homodimer (NR concentration 180 nM)
Outline: as §1

[16] = tested on: PXR:RXRa (NR concentration 270 nM, RXRa partner concentration 90 nM)
Outline: as §1

[17] = tested on: PXR homodimer (NR concentration 270 nM)
Outline: as §1

[18] = tested on: RARa:RXR (NR concentration 270 nM, RXRa partner concentration 90 nM)
Outline: as §1

[19] = tested on: RARa homodimer (NR concentration 270 nM)
Outline: as §1

[20] = tested on: RARb:RXRa (NR concentration 270 nM, RXRa partner concentration 90 nM)
Outline: as §1

Sequence	PBM binding z-score [1]	PBM binding z-score [2]	PBM binding z-score [3]	PBM binding z-score [4]	PBM binding z-score [5]	PBM binding z-score [6]	PBM binding z-score [7]	PBM binding z-score [8]	PBM binding z-score [9]	PBM binding z-score [10]	PBM binding z-score [11]	PBM binding z-score [12]	PBM binding z-score [13]	PBM binding z-score [14]	PBM binding z-score [15]	PBM binding z-score [16]	PBM binding z-score [17]	PBM binding z-score [18]	PBM binding z-score [19]	PBM binding z-score [20]
CATAAAGGGTCAGCTAGGCCAGAGTAGGGACGGC	5.38	3.9	0.537	2.74	0.607	4.71	4.17	3.83	1.06	2.82	1.58	2.9	0.703	0.0542	2.26	2.18	-0.269	3.32	0.796	4.9
TGAATGAGGTTATAAGATCCGGGAACGTTGCAAA	1.15	1.21	-0.3	0.909	-0.0595	2.45	1.01	1.33	0.723	1.15	1.11	1.48	1.46	0.366	0.364	0.692	-0.0533	1.28	-0.21	1.14
TAGCGTAGGTCATGCGGGCCAGTATAGTGTCGGC	4.01	3.6	0.172	2.19	-0.449	3.68	1.98	2.43	0.234	1.45	0.799	2.08	0.502	-0.521	0.769	2.18	-0.691	2.98	-0.473	3.77
CCTACTGGGCCTTCAGGTCATTGATATCAACGTT	1.24	0.751	0.919	1.3	-0.3	1.93	0.682	1.85	0.024	1.09	2.17	2.64	0.207	0.0216	1.5	1.47	0.552	1.5	-0.361	1.7
AGAATGACGTTAAGATCAGGGAAACAGAATACAT	-0.19	-0.216	-0.265	-0.142	-0.294	-0.223	0.69	-0.0483	0.359	0.136	-0.994	-0.522	-0.562	0.191	-0.654	-0.527	0.305	-0.498	0.719	-0.268
CCTAGGAGGCCAATCTGGGTCACTCAAGGCTTGA	1.29	2.42	-0.439	1.35	-1.2	3.35	2.59	2.49	0.067	1.85	4.15	5.21	-0.00134	-1.3	0.591	1.97	-0.291	1.64	-0.236	1.94
CCTGCTGGGTCATGGTCAGCTAATCTACAGTATG	2.47	1.59	-0.658	1.42	-0.697	3.32	1.97	2.53	0.317	1.69	2.64	2.73	-0.296	0.15	0.949	1.24	-0.638	2.02	-0.488	3.35
CGTCCAAGGTCAGCAGGTCGGTGAAAGCGACGTG	5.28	3.29	-0.232	2.07	-0.502	4.33	2.97	3.45	0.508	2.15	2.81	2.89	-0.853	-0.476	2.43	2.61	-0.066	3.58	0.0156	5.19
GCATATAGGTAATACAAGGTGAATGTCCGATTGT	1.08	1.54	0.343	0.292	-0.289	1.08	1.37	1.14	0.382	0.743	4.28	3.39	1.78	0.61	0.903	0.286	0.012	0.602	0.84	0.305
CGAACTAGGTCACAGAGGTCAAAGTCCGTGCGTA	7.51	6.91	7.06	6.5	1.96	6.56	10.2	8.5	7.02	8.62	8.62	8.94	8.99	6.82	9.8	6.92	13.2	7.77	5.26	5.23
